Reference: PubChem BioAssay AID1159580 (chemical genetic matrix, 2015)
Values joined by “and” are separate entries in the source; they are usually repeats but may differ in a detail not shown here. Equal values may be shown once. Out of some 5,500 compounds screened, about 2,000 (36%) were called active. Roughly 18% stayed inconclusive and do not appear here. Rule as the data show it: active = normalized growth mostly below about 0.91 (no sharp cut-off); inconclusive = no clear call, values can overlap the other calls; inactive = mostly above about 0.92. Some of the results follow.

Test: chemical genetic growth profiling, strain panel (AID 1159580);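 also: tested at 20 µM; growth read once vehicle control cultures reached saturation at 30 °C; 1 = growth at the plate median or of vehicle wells; lower values mean less growth of the strain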
Settings: S. cerevisiae deletion strains, growth OD

Measured: normalized growth

COc1ccc(/C=C/c2cc(O)cc(O)c2)cc1
active: locus YDL074C, strain BRE1, stronger effect = lower value 0.725 | locus YDL192W, strain arf1, stronger effect = lower value 0.729 | locus YDR101C, strain arx1, stronger effect = lower value 0.878 | locus YDR502C, strain sam2, stronger effect = lower value 0.846 | locus YEL061C, strain CIN8, stronger effect = lower value 0.864 | locus YER167W, strain BCK2, stronger effect = lower value 0.872 | locus YGL086W, strain mad1, stronger effect = lower value 0.854 | locus YGR078C, strain PAC10, stronger effect = lower value 0.803 | locus YGR135W, strain pre9, stronger effect = lower value 0.86 | locus YGR252W, strain gcn5, stronger effect = lower value 0.687 | locus YHR129C, strain ARP1, stronger effect = lower value 0.857 | locus YHR200W, strain rpn10, stronger effect = lower value 0.879 | locus YIL066C, strain RNR3, stronger effect = lower value 0.841
0.863 (active) and 1.04 (inactive): locus YHR030C, strain SLT2, stronger effect = lower value
0.709 (active) and 0.967 (inactive): locus YJL095W, strain BCK1, stronger effect = lower value
inactive: locus YAL021C, strain ccr4, stronger effect = lower value 0.984 | locus YAL026C, strain drs2, stronger effect = lower value 1.01 | locus YAL030W, strain snc1, stronger effect = lower value 1.01 | locus YBL061C, strain skt5, stronger effect = lower value 1.01 | locus YBR009C, strain hhf1, stronger effect = lower value 1 | locus YBR021W, strain FUR4, stronger effect = lower value 0.949 | locus YBR023C, strain chs3, stronger effect = lower value 1 | locus YBR171W, strain sec66, stronger effect = lower value 1.02 | locus YBR229C, strain ROT2, stronger effect = lower value 0.978 | locus YBR231C, strain swc5, stronger effect = lower value 1 | locus YBR279W, strain paf1, stronger effect = lower value 1 | locus YCL011C, strain gbp2, stronger effect = lower value 0.991 | locus YCL016C, strain dcc1, stronger effect = lower value 1 | locus YCL029C, strain bik1, stronger effect = lower value 0.931 | locus YCL061C, strain MRC1, stronger effect = lower value 0.999 | locus YCL069W, strain vba3, stronger effect = lower value 1.01 | locus YCR088W, strain abp1, stronger effect = lower value 1 | locus YDL005C, strain med2, stronger effect = lower value 1.01 | locus YDL035C, strain GPR1, stronger effect = lower value 0.868 | locus YDL040C, strain nat1, stronger effect = lower value 1.01 | locus YDL101C, strain DUN1, stronger effect = lower value 0.949 | locus YDL134C, strain PPH21, stronger effect = lower value 0.895 | locus YDL185W, strain tfp1, stronger effect = lower value 0.976 | locus YDR001C, strain nth1, stronger effect = lower value 1.01 | locus YDR069C, strain doa4, stronger effect = lower value 1.02 | locus YDR137W, strain rgp1, stronger effect = lower value 1.02 | locus YDR159W, strain sac3, stronger effect = lower value 1.01 | locus YDR162C, strain NBP2, stronger effect = lower value 0.866 | locus YDR195W, strain ref2 1.06 | locus YDR297W, strain sur2, stronger effect = lower value 1 | locus YDR318W, strain mcm21, stronger effect = lower value 0.919 | locus YDR334W, strain swr1, stronger effect = lower value 1.02 | locus YDR335W, strain msn5, stronger effect = lower value 0.999 | locus YDR388W, stronger effect = lower value 0.962 | locus YDR392W, strain spt3, stronger effect = lower value 0.982 | locus YEL003W, strain gim4, stronger effect = lower value 1.01 | locus YEL037C, strain rad23, stronger effect = lower value 1.01 | locus YEL061C, strain CIN8 (second series), stronger effect = lower value 1.01 | locus YER015W, strain faa2, stronger effect = lower value 0.998 | locus YER016W, strain bim1, stronger effect = lower value 1.01 | locus YER110C, stronger effect = lower value 0.956 | locus YER111C, strain swi4, stronger effect = lower value 1.01 | locus YER155C, strain BEM2 (second series), stronger effect = lower value 1 | locus YER155C, strain BEM2, stronger effect = lower value 0.945 | locus YFR010W, strain ubp6, stronger effect = lower value 1.01 | locus YGL078C, strain dbp3, stronger effect = lower value 0.946 | locus YGL167C, strain pmr1, stronger effect = lower value 1.01 | locus YGL173C, strain kem1, stronger effect = lower value 1.02 | locus YGL227W, strain vid30, stronger effect = lower value 1.01 | locus YGL240W, strain doc1, stronger effect = lower value 1 | locus YGL248W, strain PDE1, stronger effect = lower value 0.907 | locus YGL253W, strain hxk2, stronger effect = lower value 1.01 | locus YHR013C, strain ard1, stronger effect = lower value 1 | locus YHR027C, strain rpn1, stronger effect = lower value 0.998 | locus YHR079C, strain IRE1 (second series), stronger effect = lower value 0.974 | locus YHR079C, strain IRE1, stronger effect = lower value 1.01 | locus YHR094C, strain hxt1, stronger effect = lower value 0.96 | locus YHR142W, strain chs7, stronger effect = lower value 0.99 | locus YIL073C, strain SPO22, stronger effect = lower value 0.896 | locus YIL125W, strain kgd1, stronger effect = lower value 0.955 | locus YIR030C, strain dcg1, stronger effect = lower value 0.957 | locus YJL092W, strain hpr5, stronger effect = lower value 1.01 | locus YJL095W, strain BCK1 (second series), stronger effect = lower value 1.01 | locus YJL115W, strain asf1, stronger effect = lower value 1.01 | locus YJL129C, strain trk1, stronger effect = lower value 0.986 | locus YJL134W, strain LCB3, stronger effect = lower value 0.983 | locus YJL154C, strain vps35, stronger effect = lower value 1.01 | locus YJL164C, strain tpk1, stronger effect = lower value 0.986 | locus YJL166W, strain qcr8, stronger effect = lower value 1 | locus YJL168C, strain set2, stronger effect = lower value 0.969 | locus YJL187C, strain SWE1 (second series), stronger effect = lower value 0.89 | locus YJL187C, strain SWE1, stronger effect = lower value 0.997
